EPAC2 antag – Validation qHTS for antagonist of cAMP-regulated guanine nucleotide exchange factor 4 (EPAC2); EPAC2 Rap1B BODIPY-GDP exchange, fluorescence; AID 1645886, 2021; 16,000 compounds, 1.7% hits; Rap guanine nucleotide exchange factor 4 (Homo sapiens), Q8WZA2; Potency, µM (titrated, usually from 112 µM), hits mostly inhibitors; also: nearly all actives have a fitted effect of over 40% in size
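Normalized against a 6.5 mM cAMP agonist control, compounds were tested on 100 nM EPAC2 exchanging Rap1B-bound BODIPY-GDP (250 nM) for 50 uM GDP. Fluorescence drop (ex 480, em 540 nm) was tracked at room temperature over 30 min at 5-min intervals.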
EPAC1 agonist – Validation qHTS for agonist of cAMP-regulated guanine nucleotide exchange factor 3 (EPAC1); Rap guanine nucleotide exchange factor 3 (Homo sapiens), O95398; EPAC1 Rap1b BODIPY-GDP exchange, fluorescence; Potency, µM, actives largely listed as activators; 16,000 compounds, 1% hits; also: nearly all actives have a fitted effect of over 70% in size
Target sequence (O95398 whole entry, looked up): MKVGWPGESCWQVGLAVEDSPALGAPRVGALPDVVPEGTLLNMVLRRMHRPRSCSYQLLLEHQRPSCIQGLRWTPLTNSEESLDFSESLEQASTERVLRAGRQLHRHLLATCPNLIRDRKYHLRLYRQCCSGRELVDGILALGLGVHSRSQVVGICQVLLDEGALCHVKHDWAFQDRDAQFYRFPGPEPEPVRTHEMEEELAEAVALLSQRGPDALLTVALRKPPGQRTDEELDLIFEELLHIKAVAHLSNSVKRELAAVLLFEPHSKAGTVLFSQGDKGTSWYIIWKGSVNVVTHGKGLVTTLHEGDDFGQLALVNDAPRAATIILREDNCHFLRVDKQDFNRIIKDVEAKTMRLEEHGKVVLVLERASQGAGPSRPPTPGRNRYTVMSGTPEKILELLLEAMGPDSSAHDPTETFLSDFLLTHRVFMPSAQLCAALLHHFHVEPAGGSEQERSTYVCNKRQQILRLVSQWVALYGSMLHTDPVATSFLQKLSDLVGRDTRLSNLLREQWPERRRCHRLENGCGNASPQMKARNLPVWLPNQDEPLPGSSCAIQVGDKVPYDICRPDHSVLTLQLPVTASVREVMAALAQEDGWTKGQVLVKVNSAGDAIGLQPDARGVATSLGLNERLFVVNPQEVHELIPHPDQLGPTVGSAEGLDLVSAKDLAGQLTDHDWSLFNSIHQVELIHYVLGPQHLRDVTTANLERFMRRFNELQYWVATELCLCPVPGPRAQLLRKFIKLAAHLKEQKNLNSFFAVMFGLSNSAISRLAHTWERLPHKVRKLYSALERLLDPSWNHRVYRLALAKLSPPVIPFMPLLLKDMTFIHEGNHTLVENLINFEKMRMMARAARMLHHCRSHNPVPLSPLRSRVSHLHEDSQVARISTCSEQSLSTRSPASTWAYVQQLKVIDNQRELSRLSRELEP
Of the large screens only hits and unclear results are named; the others gave an inactive call; ! = not confirmed by another sample. Compounds with a hit are over-represented: about 2.9% of the library has one in this group of screens. Calls follow the shape of the dose curve; as a rule, active = well fitted curve in the direction sought with a large enough effect; inconclusive = small, poorly fitted or top-dose-only effect, or another doubt; inactive = no such curve, though single readings can be large; an effect the other way counts as inactive or inconclusive.

CC1CS(=O)(=O)CCN1/N=C/c1ccc([N+](=O)[O-])o1 (centres undefined)	none
COCC(=O)N1CCC2(CCCN(c3ccc(-c4ccccc4)cc3)C2)CC1	none
CNc1cc(OC)c(C(=O)N[C@H]2CCN(Cc3ccccc3)[C@H]2C)cc1Cl	EPAC2 antag inconclusive
CC(=O)N1CCC2(CCCN(c3cccc(-c4ccccc4)c3)C2)CC1	EPAC2 antag 44.7µM, EPAC1 agonist 100µM
COc1cccc(Nc2ncc3nc(-c4ccc(Cl)cc4)c(=O)n(CCC#N)c3n2)c1	EPAC2 antag inconclusive
O=C(Nc1ccc(C(=O)Nc2ccc(C(=O)Nc3ccc(S(=O)(=O)O)c4cc(S(=O)(=O)O)cc(S(=O)(=O)O)c34)cc2)cc1)Nc1ccc(C(=O)Nc2ccc(C(=O)Nc3ccc(S(=O)(=O)O)c4cc(S(=O)(=O)O)cc(S(=O)(=O)O)c34)cc2)cc1	EPAC2 antag 22µM
COCCn1c(=O)c(-c2cn(C)c3ccccc23)nc2cnc(N3CCOCC3)nc21	none
O=C(NCCN1CCOCC1)c1cnn(-c2nccc(-c3cc4ccccc4o3)n2)c1C1CC1	none
C=C1CC2C3CCC4=CC(=O)C=C[C@]4(C)[C@@]3(F)[C@@H](O)C[C@]2(C)[C@@]1(O)C(=O)COC(C)=O (some centres undefined)	none
COc1ccc2c(c1)-c1nc(-n3ncc(C(=O)NCc4cccnc4)c3C3CC3)ncc1CC2	none
CC(=O)[C@]1(O)Cc2c(O)c3c(c(O)c2[C@@H](O[C@H]2C[C@H](N)[C@H](O)[C@H](C)O2)C1)C(=O)c1c(O)cccc1C3=O	EPAC1 agonist 112µM
CCCc1c(OCCCOc2ccc(OCC(=O)O)cc2)ccc(CC=O)c1O	EPAC2 antag 44.7µM
COc1cccc2c1C(=O)c1c(O)c3c(c(O)c1C2=O)C[C@@](O)(C(C)=O)C[C@@H]3O[C@H]1C[C@H](N)[C@H](O)[C@H](C)O1	EPAC1 agonist 112µM!
COC1=C(C(=O)O)N2C(=O)[C@@H](NC(=O)[C@H](N)C3=CCC=CC3)[C@H]2SC1	none
Oc1cc(O)c2c(c1)O[C@H](c1ccc(O)c(O)c1)[C@@H](O)C2	none
COC(=O)c1c(Cl)c(Cl)c(C(=O)OC)c(Cl)c1Cl	EPAC1 agonist inconclusive
Cn1cc(-c2nc3cnc(N4CCOCC4)nc3n(CCC#N)c2=O)c2ccccc21	EPAC1 agonist 112µM
O=c1c(-c2cccs2)nc2cnc(N3CCOCC3)nc2n1Cc1ccc(F)cc1	none
O=c1c(CCc2ccccc2)nc2cnc(N3CCOCC3)nc2n1Cc1cccs1	none
CCCC[C@@]1(C2CCCC2)Cc2cc(OCC(=O)O)c(Cl)c(Cl)c2C1=O	EPAC2 antag 14µM
CC1(C)[C@@H](O)CC[C@]2(C)C3C(=O)C=C4C5C[C@@](C)(C(=O)O)CC[C@]5(C)CC[C@@]4(C)[C@]3(C)CC[C@@H]12 (some centres undefined)	EPAC2 antag 4µM
CCCCOc1ccc(CC(=O)NO)cc1	EPAC1 agonist inconclusive
O=C1OC(c2ccc(O)cc2)(c2ccc(O)cc2)c2ccccc21	EPAC2 antag 35.5µM!, EPAC1 agonist inconclusive
CN(C)c1ncc2nc(-c3cccs3)c(=O)n(C[C@H]3CCCO3)c2n1	EPAC1 agonist 112µM
COc1ccc(Oc2ncc3nc(-c4cc(F)cc(F)c4)c(=O)n(CCC#N)c3n2)cc1	none
C[C@@H]1CN(Cc2ccc3c(c2)CN(Cc2cccn2-c2cccnc2)CCO3)C[C@H](C)O1	none
Cc1nc(C)c(C(=O)NCc2nc(-c3cccc(NC(=O)c4ccccn4)c3)oc2C)s1	none
COC(=O)c1c(OC)cc2c(c1C)Oc1c(Cl)c(O)c(Cl)c(C)c1C(=O)O2	EPAC2 antag 4.5µM
COC(=O)c1c(C)c2c(c(C)c1O)OC(=O)c1c(C)c(Cl)c(O)c(Cl)c1O2	EPAC2 antag 2.5µM
Cc1cnc(-n2ncc(C(=O)N(C)CCc3ccccn3)c2-c2cccs2)nc1-c1ccc(F)cc1	none
CCC(=O)O[C@@H]1CC(=O)O[C@H](C)C/C=C/C=C/[C@H](O)[C@H](C)C[C@H](CC=O)[C@H](O[C@@H]2O[C@H](C)[C@@H](O[C@H]3C[C@@](C)(O)[C@@H](OC(=O)CC)[C@H](C)O3)[C@H](N(C)C)[C@H]2O)[C@H]1OC	none
CSc1nc(C(=O)N2CCc3c(cnc(C)c3CNC(=O)c3ccc4c(c3)OCO4)C2)cs1	none
COc1ccccc1C(=O)N[C@@H]1c2ccccc2C2(CCN(Cc3c(O)cccc3OC)CC2)[C@H]1O	none
O=c1c(-c2cccs2)nc2cnc(N3CCOCC3)nc2n1CCc1ccccc1	EPAC1 agonist 100µM
CCCCOCCOCCOCc1cc2c(cc1CCC)OCO2	EPAC2 antag 50.1µM!
NCCCC[C@H](NC(=O)[C@@H]1CCCN1C(=O)[C@@H]1CSSC[C@H](N)C(=O)N[C@@H](Cc2ccc(O)cc2)C(=O)N[C@@H](Cc2ccccc2)C(=O)N[C@@H](CCC(N)=O)C(=O)N[C@@H](CC(N)=O)C(=O)N1)C(=O)NCC(N)=O	none
CNCC(=O)N[C@@H](CCCN=C(N)N)C(=O)N[C@H](C(=O)N[C@@H](Cc1ccc(O)cc1)C(=O)N[C@H](C(=O)N[C@@H](Cc1cnc[nH]1)C(=O)N1CCC[C@H]1C(=O)N[C@@H](C)C(=O)O)C(C)C)C(C)C	none
COc1cc(O)c2c(=O)cc(C)oc2c1CC=C(C)C	EPAC2 antag 32µM, EPAC1 agonist inconclusive
COc1ccc2c(c1)-c1nc(-n3ncc(C(=O)NC[C@@H]4CCCN5CCCC[C@H]45)c3C)ncc1CC2	none
CC(C)C[C@H](CO)N(Cc1ccccc1)S(=O)(=O)N(Cc1ccccc1)[C@@H](CO)CC(C)C	EPAC2 antag inconclusive
CC[C@H]1OC(=O)[C@H](C)[C@@H](O[C@H]2C[C@@](C)(OC)[C@@H](O)[C@H](C)O2)[C@H](C)[C@@H](O[C@@H]2O[C@H](C)C[C@H](N(C)C)[C@H]2O)[C@](C)(O)C[C@@H](C)/C(=N\OCOCCOC)[C@H](C)[C@@H](O)[C@]1(C)O	none
C=CS(=O)(=O)N(Cc1ccccc1)[C@H](CO)CC(C)C	EPAC2 antag 79.4µM
CC1(C)[C@H]2CC[C@]1(C)[C@H](O)C2	none
COc1ccc(C(=O)/C(Br)=C\C(=O)O)cc1	none
COc1cccc2c1C(=O)c1c(O)c3c(c(O)c1C2=O)C[C@@](O)(C(=O)CO)C[C@@H]3O[C@H]1C[C@H](N)[C@H](O[C@@H]2CCCCO2)[C@H](C)O1	none
COc1cccc(Nc2ncc3nc(-c4ccc(F)cc4)c(=O)n(CCC#N)c3n2)c1	EPAC1 agonist 112µM
CC(=O)[C@]1(O)Cc2c(O)c3c(c(O)c2[C@@H](O[C@H]2C[C@H](N)[C@H](O)[C@H](C)O2)C1)C(=O)c1ccccc1C3=O	EPAC1 agonist 39.8µM
CC(C)(C)[C@H]1CCC(=O)N([C@H](CN=[N+]=[N-])Cc2ccccc2)CC1	EPAC2 antag 56.2µM
CCC(Oc1ccccc1)C(=O)N[C@@H]1C(=O)N2[C@@H]1SC(C)(C)[C@@H]2C(=O)O (some centres undefined)	none
COCc1ccc(C(=O)N2CCOc3ccc(CN4CCN(c5ccc(F)cc5)CC4)cc3C2)o1	none

Source: PubChem BioAssay (National Center for Advancing Translational Sciences (NCATS))
